Results on 59 molecules are retold here after PubChem BioAssay AID2401 (Southern Research Specialized Biocontainment Screening …, 2010).

Hit rate of the full screen: of about 2,200 compounds, about 530 (24%) were called active.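 The calls were made as follows: active = inhibition above a set limit at one or more concentrations of the dose series; inactive = inhibition under that limit at every dose.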 Only a sample is shown. Measured potencies and affinities stand elsewhere.

The nature of this assay: S. Typhimurium nonspecific reporter signal inhibition – Salmonella Typhimurium, GFP fluorescence, counter-screen for PhoP regulon inhibitor project, dose response (AID 2401).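 Also: S. typhimurium with Mg-insensitive nmpC-GFP reporter grown at 10 µM Mg2+; drop in reporter fluorescence reflects general culture growth inhibition.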 As to conditions: 4 h; series mostly up to 150 µM. On the technique in general: The purpose of a counterscreen is to sort out artefacts and off-target activity.
For `CC(=O)Nc1nc2nc(-c3ccccc3)cc(-c3ccccc3)n2n1`, the result was inactive.

`Cc1cccc(Sc2c([N+](=O)[O-])ncn2C)c1`: the outcome was inactive.

Turning to `S=C(NCc1cccnc1)Nc1ccc(Cl)c(Cl)c1`, the result was inactive.

Consider `Cn1ccnc1C(O)c1ccc(OCc2ccccc2)cc1` (centres undefined), for which the molecule was classed as inactive.

On to `O=C(c1cnsn1)N1CCN(c2ccccc2)CC1`, for which the result was inactive.

As to `O=C(Nc1ccc(F)cc1)c1ccccc1F`, the molecule was called inactive.

`CC(C)(C)NS(=O)(=O)c1ccc(CCC(=O)N2CCOCC2)cc1`: the molecule was classed as inactive.

For `O=c1ccc2ccc(Oc3ccc([N+](=O)[O-])cc3[N+](=O)[O-])cc2o1`, the result was inactive.

As to `O=[N+]([O-])c1ccc(-n2nnnc2-c2ccccc2)c([N+](=O)[O-])c1`, the outcome was inactive.

Turning to `O=C(Nc1ccccc1)Oc1ccc[nH]c1=O`, the result was inactive.

On to `Cc1ccc(N)cc1-n1c(C)ccc1C`, for which the outcome was inactive.

In the case of `O=C(CC(NS(=O)(=O)c1ccc(Cl)cc1)c1ccco1)N1CCc2ccccc21` (centres undefined), the outcome was inactive.

As to `CC1CCN(C(=O)c2ccc3c(c2NCCO)C(=O)c2ccccc2C3=O)CC1`, the molecule was classed as inactive.

For `CC(=O)Cn1cnc2sc(-c3ccccc3)cc2c1=O`, the call was inactive.

With `COCCn1cc(C(=O)N2CCC(C)CC2)c2c3ccccc3n(C)c2c1=O`, the call was inactive.

In the case of `Oc1ccccc1-c1nc(/C=C/c2ccccc2)nn1-c1ccccc1`, the molecule was called inactive.

On to `Cc1ccc(Cn2cnc3ccccc32)cc1`, for which the result was inactive.

On to `COc1cc(NC(=O)Nc2cccc(Cl)c2)c(OC)cc1NC(=O)CN1CCCCC1`, for which the call was inactive.

`O=C(NCCCc1ccccc1)Nc1cccc(Cl)c1`: the result was inactive.

For `CCCOc1ccc(C(=O)C(CCC(CNCC)C(=O)c2ccc(OCCC)cc2)CNCC)cc1` (centres undefined), the result was inactive.

On to `O=C1c2ccccc2C(=O)N1CCc1csc(-c2cccc(Cl)c2)n1`, for which the outcome was inactive.

For the molecule `CCOC(=O)c1ccc2c(c1)C(=O)N(C1CCCCC1)C2=O`, the call was inactive.

For the molecule `CC(=O)c1ccc(NC(=S)NC(NC(=O)c2ccco2)C(Cl)(Cl)Cl)cc1` (centres undefined), the call was inactive.

For `O=[N+]([O-])c1cccc(CN(CCO)Cc2ccccc2)c1`, the molecule was classed as inactive.

For the molecule `Nc1nc(CSc2nc3ccccc3[nH]2)nc(N2CCOCC2)n1`, the outcome was inactive.

Regarding `COC(=O)c1ccc(C(=O)OC)c(NC(=O)COc2ccccc2OC)c1`, the molecule was classed as inactive.

Take `CCN(CC)c1ccc(S(=O)(=O)Nc2cc(Cl)ccc2Cl)cc1NC(=S)NC(=O)C1CCCC1`: the molecule was classed as inactive.

Consider `O=C1/C(=C/c2ccccc2)NC(=S)N1C(c1ccccc1)c1ccccc1`, for which the result was inactive.

Turning to `CCN(CC)S(=O)(=O)c1cccc(NC(=O)Nc2cccc(C(F)(F)F)c2)c1`, the molecule was called inactive.

Turning to `Fc1cc(Br)ccc1NC(=S)Nc1ccccc1`, the molecule was classed as inactive.

Turning to `Nc1ccc2c(c1)C(=O)N(CC1CCCO1)C2=O` (centres undefined), the outcome was inactive.

As to `Cc1cccc(C(=O)O/N=C2\CCSc3ccc(C)cc32)c1`, the outcome was inactive.

`CCOC(=O)c1cnc2ccc(OC)cc2c1Nc1ccc2c(c1)OCCO2`: the molecule was classed as inactive.

As to `Cn1c(COc2ccccc2)nnc1SCc1nc2ccccc2[nH]1`, the result was inactive.

Regarding `COc1ccccc1-n1c(SCc2cc(=O)oc3cc(O)ccc23)nc2ccccc2c1=O`, the result was inactive.

Consider `COc1cccc(/C=N/n2c(C)nc3ccccc3c2=O)c1O`, for which the result was inactive.

For the molecule `Cc1cccc(C)c1OCC(=O)Nn1c(COc2ccccc2)nc2ccccc2c1=O`, the molecule was called inactive.

As for `Nc1nc2ccccc2n1/N=C/c1ccc(-c2ccccc2)o1`, the molecule was called inactive.

On to `O=C(Nc1ccc2snnc2c1)Nc1cccc2ccccc12`, for which the molecule was called inactive.

On to `CCOC(=O)C1=C(C)NC(SCc2cc(=O)[nH][nH]2)=C(C#N)C1c1cccs1` (centres undefined), for which the molecule was classed as inactive.

As to `COc1ccc(C2CC(c3ccccc3)=NN2C(=O)COC(=O)c2cccnc2)cc1` (centres undefined), the call was inactive.

As for `O=C(CN1C(=O)COc2ccccc21)Nc1ccc(F)cc1`, the outcome was inactive.

In the case of `Brc1ccc2nc3c(n2c1)CCCC3`, the call was inactive.

With `CCCCn1c(NCCO)nc2ccccc21`, the call was inactive.

Regarding `CCCCn1c(=N)n(CC(=O)C(C)(C)C)c2ccccc21`, the molecule was called inactive.

As for `Cc1ccc(O)c(-c2cc(-c3ccccc3C)[nH]n2)c1`, the result was inactive.

As to `COC(=O)c1c(C)[nH]c(C(C)=O)c1C`, the result was inactive.

Regarding `CCN(CC(=O)Nc1ccc(N2CCOCC2)cc1)Cc1nc2ccccc2c(=O)[nH]1`, the molecule was called inactive.

With `O=C(Cn1nc(Cl)nc1Cl)c1ccc2c(c1)OCCO2`, the molecule was classed as inactive.

Turning to `COc1ccc(Nc2ccc3c(c2)=NC2(CCCCC2)[N+]=3[O-])cc1`, the molecule was called inactive.

As to `CCOC(=O)N1CCN(C(=O)C(NC(=O)c2ccc(CC)cc2)C(C)C)CC1` (centres undefined), the outcome was inactive.

For `CC(C)CCNC(=O)C(c1ccco1)N(Cc1ccc(F)cc1)C(=O)c1snc(C(N)=O)c1N` (centres undefined), the call was inactive.

Turning to `O=C1c2ccccc2-c2onc3ccc(NCc4ccco4)c1c23`, the result was inactive.

Consider `CCOC(=O)c1c(C)[nH]c(C)c1C(=O)COC(=O)/C=C/c1cccc(F)c1`, for which the outcome was inactive.

Turning to `COC(=O)c1ccccc1NC(=O)CS(=O)(=O)Cc1nc(-c2ccc(C)cc2)oc1C`, the call was inactive.

Consider `Cc1ccc(CNC(=O)c2cccc(S(C)(=O)=O)c2)cc1`, for which the molecule was called inactive.

In the case of `CCOC(=O)CC(=O)CSc1nc2c(c(C)c1C#N)CCC2`, the molecule was classed as inactive.

As for `CCn1c(SCc2nc3scc(-c4ccccc4)c3c(=O)[nH]2)nnc1-c1cccs1`, the molecule was classed as inactive.

For `CN1c2ccccc2C(C)(C)[C@]12C=Cc1cc(O)ccc1O2`, the molecule was classed as inactive.
